EWS-Fli block – EWS/Fli transcriptional activity inhibition | A673 NR0B1-luciferase reporter, viability-normalised | inhibition, % at 12.6 µM | 0.67% of 350,000 active;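 active = mean inhibition of at least 50% after viability correction, with every replicate also passing that limit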;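 also: firefly luciferase signal divided by Alamar Blue viability fluorescence both relative to DMSO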
PAX8 reporter – PAX8 transcriptional activity inhibition | AID 652154 | RMG-I TPO-luciferase reporter, SteadyGlo, 24 h | inhibition, % at 12.6 µM | 1.2% of 360,000 active;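 active = mean replicate inhibition at least 60% with every replicate also reaching 60%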;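 also: luciferase light reporting Pax8 driven TPO promoter activity; plate controls were median of neutral control wells for no effect and mitoxantrone controls for full effect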
TROY NFkB inh – TROY signaling inhibition. 0.98% of 360,000 active. AID 1347056. inhibition, % at 10 µM. Q293 LMP1-TROYcd NF-kB luciferase reporter, 4 h;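 active = compounds whose plate-normalised and pattern-corrected inhibition of the luciferase reporter signal at the single screening dose is 50% or more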
LGR2 antag – Drosophila LGR2 receptor signaling inhibition | HEK293 LGR2, CRE-luciferase, bursicon-stimulated, 4 h | inhibition, % at 9.99 µM | 0.35% of 380,000 active;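 active = drop in luminescence signal, shown as inhibition above about 50% in the replicate tests, limit read from the data, passing the limit was not always enough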;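 also: agonist challenge used bursicon conditioned medium at about half maximal strength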
EBV LMP1 NFkB – inhibitors of Epstein-Barr LMP1-induced NF-kappaB reporter; 0.69% of 350,000 active; inhibition, % at 12.5 µM; AID 504558; LMP1-induced NF-kappaB luciferase reporter cells, luminescence; in the data active = inhibition above about 41%;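 also: 0% = neutral control wells and 100% = reference inhibitor control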
TWEAK-Fn14 inh – TWEAK-Fn14 signaling inhibition; inhibition, % at 10 µM; 2% of 360,000 active; TWEAK-stimulated Fn14 reporter cells, luciferase luminescence, 8 h; in the data active = inhibition above about 50%
Starred values were filed as active, the others as inactive; ? = inconclusive; · = no result given; ! = repeats disagree. Compounds with a hit are over-represented: about 3.2% of the library has one in this group of screens.

SMILES	EWS-Fli block	PAX8 reporter	TROY NFkB inh	LGR2 antag	EBV LMP1 NFkB	TWEAK-Fn14 inh
Cc1ccc(S(=O)(=O)N(C)C[C@@H]2Oc3ccc(NC(=O)CCC(F)(F)F)cc3CC(=O)N([C@@H](C)CO)C[C@@H]2C)cc1	66.1*	12.4	31.0	-13.8	-2.4	0.4
O=C1C=C(NC2=CC3OC(c4ccccc4)OCC3OC2=O)CCC1 (stereo not drawn)	-7.1	19.4	8.0	59.2*	-0.6	70.6*
Oc1c(N=NC(=S)Nc2ccccc2F)c2ccccc2n1Cc1cccc(Cl)c1	26.5	2.8	8.8	8.8	44.4*	5.0
CO[C@@H]1CN(C)C(=O)c2ccc(NC(=O)Nc3ccccc3)cc2OC[C@@H](C)N(CC2CC2)C[C@@H]1C	-1.9	·	·	-6.1	·	·
COc1ccc(S(=O)(=O)Nc2ccc3c(c2)C(=O)N([C@H](C)CO)C[C@@H](C)[C@H](CN(C)CC2CCCCC2)OCCCC[C@@H](C)O3)cc1	4.9	18.7	·	11.9	·	·
CCCNC(=O)N1[C@H](CO)[C@H](c2ccccc2C2=CCCC2)[C@@H]1C#N	14.9	8.3	·	8.1	·	·
O=[N+]([O-])c1cnc(Sc2ccncn2)s1	?	120.0*	-20.4	4.7	37.7	-25.4
CCS(=O)(=O)Nc1ccc2c(c1)C(=O)N(C)[C@H]1CC[C@@H](CC(=O)NC)O[C@H]1CO2	4.9	-12.5	·	-4.0	·	·
C[C@@H]1CN([C@@H](C)CO)C(=O)c2cc(NC(=O)C3CCCCC3)ccc2O[C@@H](C)CCCCO[C@H]1CN(C)C(=O)Cc1ccccc1	5.7	0.8	·	-13.1	·	·
O=C(C=Cc1ccccn1)c1ccccc1	12.8	·	14.6	?	12.8	82.1*
CO[C@H]1CN(C)C(=O)c2cc(NC(=O)c3ccc(F)cc3)ccc2OC[C@H](C)N(C(=O)CN(C)C)C[C@H]1C	-6.7	-3.4	·	7.1	·	·
CC(=O)OC1COC(N2CCc3ccccc32)C(OC(C)=O)C1OC(C)=O (stereo not drawn)	7.6	41.0	2.4	2.6	3.0	61.1*
C[C@H]1CCCCO[C@H](CN(C)CC2CCCCC2)[C@@H](C)CN([C@@H](C)CO)C(=O)c2cc(NC(=O)Nc3ccc(F)cc3)ccc2O1	49.3	68.3*	·	13.0	·	·
C[C@@H]1CN([C@@H](C)CO)C(=O)c2cc(NC(=O)Nc3ccc(C(F)(F)F)cc3)ccc2O[C@H]1CN(C)C(=O)Nc1ccc(C(F)(F)F)cc1	20.9	91.7*	·	14.7	·	·
COc1cc(NCCCCCCCN)c2ncccc2c1	·	·	-7.5	·	4.0	96.5*
N#Cc1cccc(-c2ccc3c(c2)[C@H]2[C@H](CCN2C(=O)C2CCCCC2)[C@H](CO)N3)c1	11.9	65.8*	·	11.7	·	·
Cc1nn(-c2ccccc2)c(Cl)c1/C=N/NC(N)=O	-16.3	-38.5	-47.0	-17.2	-1.4	-25.6
COc1ccc2c3c(n(C)c2c1)[C@@H](CO)N(C(=O)c1ccncc1)CC31CN(S(C)(=O)=O)C1	-4.2	·	·	-20.7	·	·
COc1ccc(C(=O)/C=C2\Sc3ccccc3N2C)cc1	-86.3	-70.1	-25.3	-22.3	-68.7	42.4
CC(=O)Nc1ccc(NC(=O)COC(=O)c2c3c(nc4ccccc24)CCN(Cc2ccccc2)C3)cc1	-16.6	55.7	10.4	·	0.4	9.4
CC(=O)NC[C@@H]1[C@@H](c2ccccc2)[C@@H](CO)N1C(=O)Cc1ccncc1	-0.8	-13.7	·	-18.5	·	·
CC(C)C[C@@H](CN1CCCC1CN1C(=S)NC[C@@H]1Cc1ccc(O)cc1)N1C[C@H](Cc2ccc(O)cc2)N(CCc2ccccc2)C1=S (stereo partly drawn)	7.3	71.2*	24.9	6.1	7.4	64.6*
CCOC(=O)C(C)Sc1nnc(-c2c[nH]c3ccccc23)n1C (stereo not drawn)	-3.8	0.2	-17.8	·	2.1	15.2
CC(=O)Oc1ccc(CC(C(=O)O)N2C(=O)c3ccccc3C2=O)cc1 (stereo not drawn)	-0.4	10.8	-3.4	-27.9	4.3	19.9
O=C(O)Cn1nc(C(F)(F)F)c2c1CCCC2	-1.6	-5.3	-2.8	-8.5	-6.3	6.5
SMILES	EWS-Fli block	PAX8 reporter	TROY NFkB inh	LGR2 antag	EBV LMP1 NFkB	TWEAK-Fn14 inh
CCCCCCC(=O)N(O)C1CC(=O)N(c2ccc(C)cc2)C1=O (stereo not drawn)	·	8.8	-0.8	·	51.4*	-62.6
C[C@H](CO)N1C[C@H](C)[C@@H](CN(C)S(=O)(=O)c2ccc(C(F)(F)F)cc2)OCc2ccccc2-c2c(n(C)c3ccccc23)C1=O	20.0	36.6	·	25.5	·	·
Cc1nnc(SCc2ccc(F)cc2)s1	·	·	-35.8	·	-4.9	-30.7
Cc1cccc(Nc2nc3c(S(=O)(=O)c4ccccc4)nnn3c3ccccc23)c1	0.6	-3.3	53.2*	0.2	-16.8	-44.1
COc1cccc(C(=O)N2C[C@@H]3[C@H](c4ccccc42)[C@H](CO)N3C(C)=O)c1	-0.9	4.4	·	-4.8	·	·
COC(=O)C1CCN(C(=O)c2ccc(OC)c(S(=O)(=O)N3CCCc4ccccc43)c2)CC1	-3.3	5.5	-3.0	10.3	1.2	18.2
C[C@@H]1CN([C@H](C)CO)C(=O)c2cc(NS(=O)(=O)c3ccccc3)ccc2O[C@H]1CN(C)Cc1ccc(C(=O)Nc2ccccc2N)cc1	29.6	18.3	·	-3.7	·	·
CCOCCCNC(=O)c1cc2c(=O)n3cccc(C)c3nc2n1C	52.2*	14.7	-1.6	16.8	-6.8	-3.1
CCc1ccc(-c2csc(NC(=O)C3=NN(c4ccccc4)C(=O)CC3)n2)cc1	·	-9.5	51.3*	-4.2	2.7	73.5*
O=C(Nc1nc2ccc(F)cc2s1)C1CCN(S(=O)(=O)c2cc([N+](=O)[O-])ccc2Cl)CC1	-4.0	-2.3	34.0	3.5	21.5	84.3*
COc1ccc(NS(=O)(=O)c2ccc(O)c(NC(=O)c3ccc(S(=O)(=O)N4CCCCCC4)cc3)c2)cc1	·	23.2	37.8	-1.0	-5.4	31.1
Cn1c2c(c(=O)[nH]c1=O)C(c1cccc(O)c1)C1=C(N2)c2ccccc2C1=O (stereo not drawn)	25.4	53.3	-88.3	12.7	46.6*	-266.6
CC(C)(C)c1ccc(C(=O)N2CCC(=O)N(C(CO)Cc3ccccc3)CC2)cc1 (stereo not drawn)	3.4	-6.5	-31.7	-3.9	78.4*	7.2
C/C(=N\NC(=O)c1cc(Br)ccc1O)c1ccccn1	-10.6	8.7	-68.8	-45.3	3.8	-92.4
CCS(=O)(=O)N1CCC2(CC1)CN(C)[C@@H](CO)c1c2c2ccc(OC)cc2n1C	4.7	·	·	-11.1	·	·
O=C(CSc1cn(CC(=O)N2CCOCC2)c2ccccc12)N1CCOCC1	·	-15.8	3.3	-10.6	5.0	-1.4
CN1CCN(c2ccc3sc(-n4ccc5ccccc54)nc3c2)CC1	40.0	-39.4	79.7*	39.1	8.7	65.0*
CO[C@@H]1CN(C)C(=O)c2cc(NS(=O)(=O)c3ccccc3F)ccc2OC[C@H](C)NC[C@H]1C	-2.3	·	·	-3.2	·	·
C[C@@H]1C2CC(C/C2=N\NC(=O)c2ccncc2)C1(C)C (stereo partly drawn)	·	-2.2	-14.4	13.9	71.8*	1.6
Cc1noc(C)c1NC(=O)Nc1cccc2c1O[C@H](CN(C)Cc1ccc(-c3ccccc3)cc1)[C@@H](C)CN([C@H](C)CO)C2=O	5.7	62.0*	·	-7.0	·	·
CC(C)OC(=O)c1ccc(NCc2cc(O)ccc2O)cc1	69.3*	40.1	16.3	·	-6.1	101.1*
O=C1CSC(c2ccccn2)N1c1ccc(Cl)c(Cl)c1 (stereo not drawn)	·	-8.2	-3.9	·	-1.8	107.5*

Screening data deposited in PubChem BioAssay by several laboratories.
